Compound activity deposited in PubChem by National Center for Advancing Translational Sciences (NCATS).
IMPase cell inh: cell-permeable inhibitors of inositol monophosphatase (IMPase); inhibition (IP1 accumulation), % at 46.1 µM; 120,000 tested, under 10 active; AID 901; P97697; CHO-M1 cells, IP1 accumulation, HTRF TR-FRET ratio; active = well fitted curve in the direction sought with a large enough effect in the signal ratio, not every such curve was filed as active; inconclusive = small, poorly fitted or top-dose-only effect, or a change in a side signal; inactive = no such curve, though single readings can be large or run the other way; the % refers to the signal ratio;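 also: cells stimulated with carbachol in lithium chloride buffer; higher means more IMPase inhibition seen as more IP1 and lower FRET ratio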
Target sequence (P97697 whole entry, looked up): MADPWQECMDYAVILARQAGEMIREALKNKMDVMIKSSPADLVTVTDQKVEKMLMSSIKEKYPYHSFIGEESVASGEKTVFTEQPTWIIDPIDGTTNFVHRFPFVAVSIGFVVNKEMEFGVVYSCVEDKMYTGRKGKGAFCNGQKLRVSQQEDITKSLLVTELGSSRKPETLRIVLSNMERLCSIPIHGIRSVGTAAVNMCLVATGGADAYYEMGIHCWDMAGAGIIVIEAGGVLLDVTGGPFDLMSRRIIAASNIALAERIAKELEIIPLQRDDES
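Carbachol-driven Gq signalling in CHO-M1 cells (2000/well) generates IP1. Compounds that block IMPase raise IP1 and so reduce the FRET signal from Eu-anti-IP1 and d2-IP1 after a 10 min room-temperature lysis.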
ALDH1A1 inh: blocks purified human ALDH1A1 activity; P00352; Purified ALDH1A1, NADH fluorescence, propionaldehyde substrate; Potency, µM (top dose mostly 75.3 µM), actives largely listed as inhibitors; hit rate 7.3% among 220,000
PNC inhibitor: inhibitors of perinucleolar compartment assembly. PC3M PTB-GFP, PNC prevalence imaging, 16 h; hits give low values. activity change (PNC), negative = inhibition, % at 10 µM. hit rate 3.1% among 140,000. AID 2417;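 active = readout at or below -70, meaning at least 70% loss of cells showing the perinucleolar compartment, a nuclear body marking cancer cells; inconclusive = readout between -30 and a set limit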
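Compounds are pinned in duplicate onto adhered PC3M cells stably expressing GFP-tagged PTB and incubated 16 h at 37 C. Cells are then fixed, nuclei stained with Hoechst, and PNC-positive cells counted.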
HPGD inh: HPGD (human) dehydrogenase inhibition; P15428; purified HPGD, NADH fluorescence kinetic, PGE2 substrate; hit rate 4.3% among 150,000; Potency, µM, most hits filed as inhibitors
Target sequence (P15428 whole entry, looked up): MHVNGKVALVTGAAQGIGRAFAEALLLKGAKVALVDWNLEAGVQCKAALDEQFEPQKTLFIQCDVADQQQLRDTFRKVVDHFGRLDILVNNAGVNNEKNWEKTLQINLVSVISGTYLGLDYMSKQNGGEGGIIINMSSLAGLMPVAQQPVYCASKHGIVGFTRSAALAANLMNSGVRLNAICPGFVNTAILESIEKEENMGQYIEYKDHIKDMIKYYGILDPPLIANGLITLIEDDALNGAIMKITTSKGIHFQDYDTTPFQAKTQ
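20 nM HPGD preincubated 15 min at room temperature with compound in 50 mM Tris-HCl pH 8, 0.01% Tween 20. Started with 1 mM NAD+ and 30 uM prostaglandin E2; NADH fluorescence (360/450 nm) read 5 times over 30-s intervals, last minus first.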
IMPase Li cell: cell-permeable IMPase inhibitors with lithium potentiation. CHO-M1 cells, IP1 TR-FRET (IP-One), carbachol + lithium. Potency, µM (top dose mostly 59.4 µM), most hits filed as inhibitors. hit rate 0.35% among 210,000. AID 1457; active = well fitted inhibition curve with a large enough effect; inconclusive = small, poorly fitted or top-dose-only effect; inactive = no such curve, though single readings can be large or run the other way;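 also: IP1 builds up when IMPase is blocked and the TR-FRET signal falls; nearly all actives have a fitted effect of over 50% in size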
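CHO-M1, 2000 cells/well, 16–30 h culture; cpd + low Li+, 30 min 37C; lysis with d2-IP1/Eu-anti-IP1 Ab, 10 min RT; TR-FRET 665/620 ratio and 620 channel; AC50 via Hill.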
Of the large screens only hits and unclear results are named; the others gave an inactive call; ! = not active in a repeat. The list is not random: actives were taken first. Their share in the collection is about 11%. Unless noted, calls follow the shape of the dose curve; as a rule, active = well fitted inhibition curve with a large enough effect (not every such curve was filed as active); inconclusive = small, poorly fitted or top-dose-only effect, or another doubt; inactive = no such curve, though single readings can be large or run the other way.

N[C@@H](COP(=O)(O)O)C(=O)O	none (no result: PNC inhibitor)
CC(C)(C)CNCCO	none (no result: IMPase cell inh, PNC inhibitor)
CCOc1cccc(-c2csc(C3COc4ccccc4O3)n2)c1 (centres undefined)	none (no result: IMPase cell inh)
CCCOc1ccc(/C(O)=C2/C(=O)C(=O)N(CCCOC)C2c2cccnc2)cc1 (centres undefined)	IMPase Li cell 10µM
CCn1c(C(=O)N2CCC(C(=O)NCCCSC3CCCCC3)CC2)cc2sccc21	ALDH1A1 inh 3.16µM
Cc1cccc(NC(=S)N(CCN2CCOCC2)Cc2cc3cc4c(cc3[nH]c2=O)OCCO4)c1	ALDH1A1 inh inconclusive (no result: IMPase cell inh, PNC inhibitor, HPGD inh)
COc1ccc(N(C(=O)c2ccco2)C(C(=O)NC2CCCC2)c2ccc(N(C)C)cc2)cc1 (centres undefined)	ALDH1A1 inh 2.51µM
Cc1cc2c(cc(C(=O)NCCCN3CCOCC3)n2Cc2ccc(Cl)cc2)o1	ALDH1A1 inh inconclusive, PNC inhibitor inconclusive, HPGD inh 13µM
COc1ccc(C2/C(=C(/O)c3ccc(C)cc3)C(=O)C(=O)N2C)cc1 (centres undefined)	none
Cc1ccnc(SCc2cc(=O)c(OC(=O)c3ccc(Br)o3)co2)n1	PNC inhibitor -83
COc1ccc(Cn2c(-c3ccc(OC)cc3)nc3ccccc32)cc1	ALDH1A1 inh inconclusive, PNC inhibitor -100.0
O=C1C=C(NNC(=O)c2ccncc2)CC(c2ccccc2)C1 (centres undefined)	ALDH1A1 inh 8.9µM (no result: IMPase cell inh, PNC inhibitor, HPGD inh)
CNc1cc(OC)c(C(=O)N[C@@H]2CCN(Cc3ccccc3)[C@H]2C)cc1Cl	none (no result: PNC inhibitor)
ICCc1ccccc1	ALDH1A1 inh 3.55µM, HPGD inh 10µM (no result: IMPase cell inh, PNC inhibitor)
O=C(NC(=S)Nc1ccccc1F)c1ccc(Br)o1	none (no result: IMPase cell inh, PNC inhibitor, HPGD inh)
CCCCN=CC1=C(O)CC(c2ccccc2)CC1=O (centres undefined)	none (no result: IMPase cell inh, PNC inhibitor, HPGD inh)
O=C(NCCCn1ccnc1)c1sc2cccc(F)c2c1Cl	ALDH1A1 inh 28µM
c1ccc(Cn2nnc3c(N4CCCCCC4)ncnc32)cc1	ALDH1A1 inh inconclusive, HPGD inh 32µM
CCOC(=O)CNC(=O)CSc1nnc(NC(=O)c2ccc(C)cc2)s1	ALDH1A1 inh inconclusive (no result: IMPase cell inh, PNC inhibitor, HPGD inh)
O=C(O)c1ccc(N/N=C/c2ccc(C(F)(F)F)cc2)cc1	ALDH1A1 inh inconclusive (no result: IMPase cell inh, PNC inhibitor, HPGD inh)
COc1ccc(-c2cc(C(F)(F)F)n3nc(C(=O)N4CCCC4)cc3n2)cc1	ALDH1A1 inh inconclusive, HPGD inh inconclusive
Cc1noc(C)c1-c1cncnc1N(C)Cc1ccco1	none (no result: IMPase cell inh, PNC inhibitor, HPGD inh)
S=c1nc(C2CCCCC2)[nH][nH]1	ALDH1A1 inh inconclusive, PNC inhibitor inconclusive, HPGD inh 14µM
O=C(CC(c1ccccc1)C1CCCCC1=O)c1ccco1 (centres undefined)	ALDH1A1 inh inconclusive, HPGD inh inconclusive
CC(C)CN(C(=O)CN1CCN(c2ccccc2O)CC1)c1c(N)n(CC(C)C)c(=O)[nH]c1=O	PNC inhibitor -86.1 (no result: IMPase cell inh)
Cc1[nH]n(-c2ccc(Cl)cc2)c(=O)c1C(=O)c1ccccc1	none (no result: IMPase cell inh, PNC inhibitor, HPGD inh)
COc1ccc2c(c1)C(=O)c1ccccc1CO2	ALDH1A1 inh 4µM, PNC inhibitor inconclusive, HPGD inh 35µM
Cc1ccc(C(=O)CSc2nnnn2C(C)C)c(C)c1	ALDH1A1 inh 28µM
COc1ccc(OC)c(NC(=O)CSc2nnc(Cn3nnc4ccccc43)n2C)c1	PNC inhibitor inconclusive
OCCC1CN(Cc2c(O)ccc3ccccc23)CCN1CCc1ccccc1 (centres undefined)	ALDH1A1 inh 11µM (no result: IMPase cell inh, PNC inhibitor, HPGD inh)
CCOC(=O)C1(C)C=C(Nc2cccc(C)c2)C(=O)N1c1ccccc1 (centres undefined)	none (no result: ALDH1A1 inh, PNC inhibitor, HPGD inh, IMPase Li cell)
CC(C)(C)c1ccc(-c2nnc(SCCN3C(=O)c4ccccc4C3=O)o2)cc1	HPGD inh 18µM
COc1cc(/C=C(\C#N)C(=O)NC2CCCCC2C)ccc1OS(=O)(=O)c1ccc(C)cc1 (centres undefined)	ALDH1A1 inh 8.9µM, PNC inhibitor inconclusive, HPGD inh inconclusive
Clc1cccc(CN2CCC(Cc3ccccc3)CC2)c1	ALDH1A1 inh 20µM (no result: HPGD inh, IMPase Li cell)
CC(=O)Nc1ccc(NC(=O)Cn2cnc3c(nnn3Cc3ccc(F)cc3)c2=O)cc1	ALDH1A1 inh 11.2µM (no result: IMPase cell inh, PNC inhibitor, HPGD inh)
Cc1nc2sc(C(c3ccc(F)cc3)N3CCN(C(=O)c4ccco4)CC3)c(O)n2n1 (centres undefined)	none
COc1ccccc1/C=C/C=N/n1c(-c2cc(C)[nH]n2)n[nH]c1=S	ALDH1A1 inh inconclusive, HPGD inh 14.1µM (no result: IMPase cell inh)
COc1ccc(-n2c(=O)c(-c3ccc(Cl)cc3)nc3cnc(N4CCOCC4)nc32)cc1	ALDH1A1 inh inconclusive (no result: IMPase cell inh, PNC inhibitor)
CN(CCOc1ccc(-c2ccn(S(=O)(=O)c3c(Cl)cccc3Cl)n2)cc1)c1ccccn1	none
O=C(/C=C/c1ccc(O)c(O)c1)OC(Cc1ccc(O)c(O)c1)C(=O)O (centres undefined)	IMPase cell inh inconclusive, HPGD inh 22µM! (no result: PNC inhibitor)
COc1cccc(-c2nc(-c3ccccn3)no2)c1OC	ALDH1A1 inh inconclusive, PNC inhibitor -84
COc1ccc(OC2C(=O)N(c3ccc(C)c(C)c3)C2c2ccc(OC)c(OC)c2)cc1 (centres undefined)	PNC inhibitor inconclusive
COc1ccccc1-n1c(-c2ccccc2)n[nH]c1=S	ALDH1A1 inh inconclusive (no result: IMPase cell inh, PNC inhibitor, HPGD inh)
O=C(COC(=O)c1cc([N+](=O)[O-])ccc1NCCO)c1ccccc1	ALDH1A1 inh 25µM
